From the supplement of paper PMC13380429

Tested on: Vero E6 infected with SARS-CoV-2
Experiment: inhibition of SARS-CoV-2 cytopathic effect; higher = more antiviral protection, active = above 15
Details: 48 h

Measured: inhibition of SARS-CoV-2 cytopathic effect

NS(=O)(=O)c1cc2c(cc1Cl)NCNS2(=O)=O [hydrochlorothiazide]
inactive: 1 nM 3.33% | 8.33 nM 0.33% | 100 nM 0.49% | 833.33 nM 0.84% | 10000 nM -1.16%

CN1C(=O)C(F)=C[C@]2(C)[C@H]3CC[C@]4(C)[C@@H](C(=O)NCc5nc6cccnc6[nH]5)CC[C@H]4[C@@H]3CC[C@@H]12
inactive: 1 nM 0.34% | 8.33 nM -0.43% | 100 nM -0.05% | 833.33 nM 2.35% | 10000 nM 1.08%

FC(F)(F)c1ccc(N2CCNCC2)nc1Cl
inactive: 1 nM 1.34% | 8.33 nM -0.28% | 100 nM 0.72% | 833.33 nM 1.94% | 10000 nM -3.98%

CCCn1c(=O)c2[nH]c(C3CCCC3)nc2n(CCC)c1=O
inactive: 1 nM 2.33% | 8.33 nM 2.47% | 100 nM 1.58% | 833.33 nM -1.44% | 10000 nM 1.86%

CCCc1nc(C(C)(C)O)c(C(=O)OCc2oc(=O)oc2C)n1Cc1ccc(-c2ccccc2-c2nnn[nH]2)cc1 [olmesartan-medoxomil]
inactive: 1 nM -1.27% | 8.33 nM 0.1% | 100 nM -1.32% | 833.33 nM 1.87% | 10000 nM 0.55%

Cc1ccsc1C(=CCCN1CCC[C@@H](C(=O)O)C1)c1sccc1C [tiagabine]
inactive: 1 nM 1.59% | 8.33 nM 1.98% | 100 nM 0.33% | 833.33 nM -3.02% | 10000 nM 0.65%

CC[C@@]1(O)C(=O)OCc2c1cc1n(c2=O)Cc2cc3ccccc3nc2-1 [camptothecin]
inactive: 1 nM -1.27% | 8.33 nM 1.92% | 100 nM -1.93% | 833.33 nM -11.9% | 10000 nM -20.7%
